In PubChem BioAssay AID589 (National Center for Advancing Translational Sciences (NCATS), 2007):
The campaign covered roughly 59,000 compounds. About 6,200 (11%) were called active. Not shown: some 9% with an inconclusive outcome. No stated cut-off is given here; in the data, active means max dye-equivalent concentration above about 10 nM; inconclusive means mostly about 1.1 nM to 9.6 nM; inactive means weaker than that. For the sample, actives were picked, then their nearest neighbours and some compounds at random. More than one record can exist for a structure, and the calls need not agree.

test: qHTS Assay for Spectroscopic Profiling in 4-MU Spectral Region; conditions: compound autofluorescence, 340/450 nm, 4-MU equivalents; stronger effect = higher value
Source text: NIH Molecular Libraries Screening Centers Network [MLSCN] NIH Chemical Genomics Center [NCGC] […] Occasionally, the artifactual effect may originate from the compounds own spectral or other biophysical properties which generally tend to track its assay concentration. Pre-screening/profiling the library with respect to the compounds spectral properties should help one exclude false positives early on. While the most informative fluorescent profiling data set is obtained by performing a full excitation and emission scan of each well by using a monochromator-based plate reader, such an approach is practical only on a very limited scale as scanning each well requires long time. An alternative approach, applied here, is to perform plate reader scans using selected excitation and emission wavelength pairs to generate a multidimensional relational database that correlates compound concentration and the respective relative fluorescence intensity at a given wavelength set. A standard curve of 4-methylumbelliferone (4-MU) present on each plate as six-point concentration series, was used to compute a normalized fluorescence response, termed dye-equivalent concentration, for each compound at each concentration.
NCGC Assay Protocol Summary: Buffer: 100 mM Tris buffer, pH 8.0 Dye standard plate: The wells in columns 1 through 4 of a Kalypsys polypropylene 1536-well compound plate were filled with standard solutions of fluorophore corresponding to the spectral region of interest. Solutions of 4-MU were placed in the following wells: A1, B1: 3 mM, A2, B2: 300 uM, A3, B3: 30 uM, A4, B4: zero (DMSO), C1, D1: 3 uM, C2, D2: 900 nM, C3, D3: 300 nM, C4, D4: zero (DMSO). Assay Steps: Six uL of buffer were dispensed to 1536-well Greiner black plates. Compounds and dye standards (23 nL) were transferred via Kalypsys PinTool. The plates were incubated for 15 min at room temperature, and then read on ViewLux (Perkin-Elmer) High-throughput CCD imager using 340 nm and 450 nm excitation and emission filter set. Keywords: NIH Roadmap, MLSCN, MLI, MLSMR, qHTS, NCGC, Fluorescent Profiling, 4MU, 4-MU

SMILES	max dye-equivalent concentration	outcome
Cc1ccc2nc(NC3=NCN(CCc4ccccc4)CN3)nc(C)c2c1	inactive	
O=C(Nc1cccc(F)c1)N1CCC2(CC1)CCN(S(=O)(=O)c1ccccc1)CC2	inactive	
S=c1[nH]nc(SCc2ccccc2Cl)c2[nH]cnc12	inactive	
O=C1c2ccccc2C(=O)N1CCc1nn[nH]n1	inactive	
CC(=O)c1cc2c(cc1N)OCO2	inactive	
Cc1ccc(-c2c3c(=O)n(C)c(=O)n(C)c3cn2-c2ccccc2O)cc1	inactive	
CC(=O)N=c1ncn(CC(COC(C)=O)OC(C)=O)c2nc[nH]c12 (centres undefined)	inactive	
COc1cccc(-c2nc(S(=O)(=O)c3ccccc3)c(N3CCOCC3)o2)c1	inactive	
CC(=O)CSc1nnc(CSc2ncccn2)n1C1CCCCC1	inactive	
COC(C)(C)[C@]12CC(O)(C(C)C)ON1[C@H]1CCCCC1N2O (some centres undefined)	inactive	
CCOC(=O)CN(C)Cc1c[nH]c2ccccc12	inactive	
CCOC(=O)N1CCN(C(=O)CNC(=O)Cc2ccc(Cl)cc2)CC1	inactive	
Cn1c(=O)n(C)c2cc(CNc3ccc(N4CCOCC4)c(C(=O)O)c3)ccc21	18 nM (active)	
Cc1cccc(Cn2c(N3CCN(c4ccccc4)CC3)nc3c2c(=O)n(C)c(=O)n3C)c1	inactive	
O=C(NCc1ccccn1)c1c(O)c2c([nH]c1=O)CCCC2	inactive	
CCCCOC(=O)c1[nH]c(C)c(C(=O)OC)c1C	360 nM (active)	
Cc1ccccc1CSc1nnc(-c2cccnc2)n1N	inactive	
O=C(O)CSCc1nc2ccccc2s1	inactive	
CCc1nnc(NC(=O)c2ccc(S(=O)(=O)NC3CCCCC3)cc2)s1	inactive	
COc1cccc(NC(=O)CN(C)S(=O)(=O)c2ccc(C)cc2)c1	inactive	
COc1cc(OC)cc(C(=O)NCCSCc2ccco2)c1	inactive	
COc1ccccc1C(=O)N1CCNC(=O)C1CC(=O)Nc1ccc(Cl)cc1 (centres undefined)	inactive	

SMILES	max dye-equivalent concentration	outcome
c1ccc(-c2nnc3n2NC(c2ccc4c(c2)OCO4)S3)cc1 (centres undefined)	inactive	
CC(Sc1nncn1C)C(=O)Nc1ccccc1-c1ccccc1 (centres undefined)	inactive	
CC(C)CC(=O)N=C1SC2CS(=O)(=O)CC2N1CCc1ccccc1 (centres undefined)	inactive	
c1ccc(-c2oc3ncnc(N4CCOCC4)c3c2-c2ccccc2)cc1	11 nM (active)	
CO[C@@H]1/C=C\O[C@]2(C)Oc3c(C)c(O)c4c(O)c(c(CN(C)C)c(O)c4c3C2=O)NC(=O)/C(C)=C\C=C[C@@H](C)[C@@H](O)[C@H](C)[C@@H](O)[C@H](C)[C@H](OC(C)=O)[C@@H]1C	inactive	
C[C@@H]1C[C@H]2[C@@H]3C[C@H](F)C4=CC(=O)C=C[C@@]4(C)[C@]3(F)[C@H](O)C[C@]2(C)[C@@]1(O)C(=O)CO	inactive	
Cc1nc2ccccc2cc1O	2300 nM (active)	
COCc1[nH]nc2c1C(C1C=CCCC1)C(C#N)=C(N)O2 (centres undefined)	inactive	
Cc1ccccc1Nc1nnc(C)c(=O)[nH]1	inactive	
CSc1sc(C)cc1C1C(C#N)=C(N)N(c2cccnc2)C2=C1C(=O)CCC2 (centres undefined)	inactive	
CC(C)c1cc(CN(C)C)c(O)c(C(C)(C)C)c1	inactive	
COc1ccc(C(=O)OCC(=O)c2ccc(C)c(S(=O)(=O)N3CCOCC3)c2)cc1OC	inactive	
C=CCn1c(SCc2nnc(-c3ccccc3)o2)nnc1C(O)c1ccccc1 (centres undefined)	inactive	
O=C(c1ccco1)N1CCN(C(=O)C2CC(c3ccc(Cl)c(Cl)c3)=NO2)CC1 (centres undefined)	inactive	
Cc1ccccc1OCCC(=O)Nc1c(C)n(C)n(-c2ccccc2)c1=O	inactive	
NS(=O)(=O)c1cc2c(cc1Cl)NC(C(Cl)Cl)NS2(=O)=O (centres undefined)	6500 nM (active)	
COc1ccc(-c2nc(-c3ccccc3)no2)c(OC)c1	inactive	
CCC(=O)Nc1nc(OC)cc(OC)n1	inactive	
CCCCC(=O)Nc1cc(C)c2c(=O)oc3ccccc3c2n1	inactive	
COc1cc(Cl)cc(C2NC(=O)NC(C)=C2C(=O)NCc2ccccc2)c1O (centres undefined)	inactive	
Cc1cc(C)nc(NC2=NCC(=O)N2c2ccc(Cl)cc2)n1	inactive	
COc1ccccc1-c1cc(NCc2cccs2)ncn1	inactive	

SMILES	max dye-equivalent concentration	outcome
C=CCNC(=O)c1ccc(C)c(Br)c1	inactive	
Cc1cc(N2CCCCC2)nc2ccc(Cc3ccc4nc(N5CCCCC5)cc(C)c4c3)cc12	45 nM (active)	
O=C(/C=N/O)Nc1ccccc1	inactive	
COCCn1nnnc1C(c1ccccc1Cl)N1CCN(c2ccccc2OC)CC1 (centres undefined)	inactive	
COc1cc(C(=O)Nc2nccs2)cc(OC)c1OC	inactive	
C[N+](C)(CCCCCC[N+](C)(C)CCCN1C(=O)c2cccc3cccc(c23)C1=O)CCCN1C(=O)c2cccc3cccc(c23)C1=O	260 nM (active)	
CC1CC(C)CN(CC(=O)Nc2ccc(S(N)(=O)=O)cc2)C1 (centres undefined)	inactive	
CCOC(=O)N1CCN(Cc2oc(CO)cc(=O)c2O)CC1	inactive	
O=C(Nc1cccc(F)c1)N1CC2(CCN(C(=O)c3cnccn3)CC2)C1	inactive	
CCOC(=O)C(C(=O)OCC)C(C#N)c1ccccc1 (centres undefined)	inactive	
CCOc1ccc2[nH]c(=O)c(CN(Cc3nnnn3Cc3ccccc3)CC3CCCO3)cc2c1 (centres undefined)	120 nM (active)	
CC(C)CCNc1nc(N2CCCC2)c2c(c1C#N)CCN(C)C2	24 nM (active)	
Cc1cc(C)cc(N(C(C)C(=O)Nc2c(C)n(C)n(-c3ccccc3)c2=O)S(C)(=O)=O)c1 (centres undefined)	inactive	
O=C(Cc1c(F)cccc1Cl)N1CCN(C(=O)c2ccco2)CC1	inactive	
CCC(=O)Nc1cccc(NC(=O)c2cccnc2)c1	inactive	
O=C(c1ccco1)N1CCC[C@@]2(CCN(Cc3nccs3)C2)C1	inactive	
Cc1cccc2cc(C#N)c(N3CCCC3)nc12	42 nM (active)	
CCCN1CC=C2C(C#N)=C(N)C(C#N)(C#N)C(c3cc(OC)ccc3OC)C2C1 (centres undefined)	120 nM (active)	
CCC(=O)N(Cc1cc2cc(OC)ccc2[nH]c1=O)c1ccccc1C	200 nM (active)	
O=C(CN1CCN(c2nc(-c3ccccc3)cs2)CC1)NCc1ccc2c(c1)OCO2	inactive	
C/C(O)=C\c1nc(=O)c2c(C)cc(C)nc2n1-c1ccccc1	43 nM (active)	
CCOc1ccc2[nH]c(=O)c(CN(CCCO)C(C)=O)cc2c1	300 nM (active)	

SMILES	max dye-equivalent concentration	outcome
CCCOC(=O)Cc1c(O)c2ccccc2[nH]c1=O	inactive	
O=C(CSc1nnc(-c2ccco2)o1)NCC(=O)c1ccccc1	inactive	
CC(C(=O)O)N1C(=O)c2cccc3cccc1c23 (centres undefined)	15 nM (active)	
CC(=O)c1c(N2CCOCC2)nc(=S)n(Cc2ccccc2)c1C	inactive	
O=C(CSc1nnc(-c2ccco2)n1CC1CCCO1)c1ccccc1 (centres undefined)	inactive	
Cc1nn(-c2ccccc2)c2[nH]c(C(F)(F)F)cc(=O)c12	inactive	
CCn1c(Cc2ccccc2)nnc1SCc1nc2ccccc2c(=O)[nH]1	inactive	
CN(C(=O)COc1nnc(-c2cccs2)c(-c2cccs2)n1)c1ccccc1	inactive	
COC(=O)c1ccccc1NC(=O)C1CCN(S(=O)(=O)c2cc(OC)ccc2OC)CC1	inactive	
CC1Cc2ccccc2N1C(=O)CSc1nc2ccccc2o1 (centres undefined)	inactive	
O=C(NCc1ccco1)c1nc(-c2ccccc2)n(-c2ccccc2)n1	inactive	
Cc1nn(CC(=O)Nc2ccc3c(c2)nc(CN2CCCCC2)n3C)c(=O)c2ccccc12	inactive	
C[C@@H](N)[C@@H](C)Cc1ccccc1	inactive	
O=C(O)CN(Cc1ccco1)S(=O)(=O)c1ccc(F)cc1	inactive	
Nc1ncc(-c2cc3ccccc3oc2=O)s1	inactive	
COc1ccccc1CNC(=O)CCn1c(=O)sc2ccccc21	inactive	
COCCNC(=O)C(c1ccc(C)o1)N(Cc1ccccc1)C(=O)Cn1nnc2ccccc21 (centres undefined)	inactive	
COc1ccccc1-c1nc(NCCNC(C)=O)c2ccccc2n1	inactive	
COC(=O)c1ccc(N(CC(=O)NC2CCCC2)C(=O)CNC(=O)c2ccco2)cc1	inactive	
CN1CCN(CCCNC(=O)c2cc3c(=O)oc4ccccc4c3s2)CC1	inactive	
O=C(OCC(=O)N1CCCC1)c1ccco1	inactive	
NC(=O)COc1ccc2c3c(c(=O)oc2c1)CCCCC3	26 nM (active)	

SMILES	max dye-equivalent concentration	outcome
O=c1[nH]c(-c2cccs2)nc2ccccc12	inactive	
O=C(C1=C(O)C(=O)N(Cc2ccccc2)C1c1cccnc1)c1ccco1 (centres undefined)	inactive	
O=C(CSc1nnc(-c2ccoc2)o1)N1CCOCC1	inactive	
COc1cccc(C(=O)Nc2c3c(nn2-c2cccc(C)c2C)CS(=O)(=O)C3)c1OC	inactive	
O=C(O)Cc1ccc(-c2ccccc2)cc1	49 nM (active)	inactive
O=C(c1ccco1)N1CCC[C@@]2(CCN(c3ccccc3)C2)C1	inactive	
CCOC(=O)NCc1ccc2c(c1)OCO2	inactive	
CCN1CCN(c2ncnc3c2oc2nc(C)c4c(c23)CC(C)(C)OC4)CC1	inactive	
COc1ccc2[nH]c(=O)c(CN(CC3CCCO3)C(=O)Nc3ccccc3)cc2c1 (centres undefined)	110 nM (active)	
Oc1ccccc1CNCc1ccccc1O	inactive	
Cc1c(O)c(Br)c(C)c(O)c1Br (tested in a mixture with another compound)	inactive	
Cc1cccc2cc(CN(Cc3ccc4c(c3)OCO4)Cc3nnnn3C3CCCC3)c(=O)[nH]c12	inactive	
COc1cccc(-c2nc(Nc3ccncc3)c3ccccc3n2)c1	inactive	
O=C(c1c(Cl)nc2sccn12)N1CCCc2ccccc21	inactive	
COc1cccc2cc(C(C)N(CCCN3CCOCC3)C(=O)Nc3ccc(Cl)cc3)oc12 (centres undefined)	inactive	
CS(=O)(=O)N(Cc1nc2sc3c(c2c(=O)[nH]1)CCCC3)C1CCCCC1	34 nM (active)	
COc1ccc(S(=O)(=O)N2CCN(C(=O)c3cccs3)CC2)cc1OC	3300 nM (active)	
O=C(c1cc(-c2cccs2)on1)N1CCCCC1	inactive	
Cc1ccccc1NC(=O)c1cc(S(=O)(=O)N2CCOCC2)cs1	inactive	
COCCNc1nc(-n2nc(C)cc2C)nc2sc3c(c12)CCCC3	920 nM (active)	
